# The list is not random: actives were taken first. Their share in the collection is about 6.8%.
# Fluor 339 460 – intrinsic fluorescence of library compounds, ex339/em460 – biochemical, MLSMR library, data from DPM-DC assay, artefact control, profiling panel; 65,000 tested, 5.5% active; fluorescence fold increase at 10 µM; AID 709; compound autofluorescence, ex339/em460 nm, NADH buffer; stronger effect = higher value; 1 = no-compound wells, NADH background;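 active = at 10 µM, mean starting fluorescence two-fold or more over control wells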;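 note: signal is the first read of a kinetic run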
# Abs 340nm – absorbance at 340 nm | compound absorbance at 340 nm, fold over control | 65,000 tested, under 10 active | AID 708 | fold change at 10 µM;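 active = at 10 µM dose, initial 340 nm absorbance at least 2 fold that of control wells; inactive = change under 2 fold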;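 note: initial absorbance extrapolated from kinetic A340 decline of NADH oxidation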
# DPM-DC inhibit – S. pneumoniae DPM-DC inhibition; purified DPM-DC, PK/LDH coupled NADH fluorescence; calls only at 10 µM; 65,000 tested, 0.49% active; AID 556;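 active = the 320 compounds with the highest percent inhibition in the single-dose primary screen, excluding strongly autofluorescent ones, cut at about 32% in these data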;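 note: kinetic rate of NADH fluorescence loss reporting ADP formed by the decarboxylase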
# PMK inhibit – S. pneumoniae PMK inhibition; purified PMK, PK/LDH-coupled NADH absorbance 340 nm; inhibition, % at 10 µM; 65,000 tested, 0.49% active; AID 539;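 active = top-ranked compounds by inhibition in the single 10 µM screen, taking a fixed number of the strongest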
# Spn MK inh – S. pneumoniae mevalonate kinase inhibition. purified MK, PK/LDH-coupled NADH absorbance 340 nm. inhibition, % at 10 µM. 65,000 tested, 0.48% active;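 active = ranked among the strongest by inhibition in the single 10 µM screen, a fixed top-ranked set picked for dose follow-up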
# NADH enzymes – inhibition of NAD/NADH coupling enzymes, library profiling. 65,000 tested, 0.02% active. coupled PK/LDH NADH assays, four targets. AID 774. IC50, µM (top dose mostly 10 µM);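 active = single-dose screening hits from any of four coupled enzyme assays that gave an IC50 when retested across doses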;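 note: the DPM-DC format reads NADH fluorescence rather than 340 nm absorbance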
# Hits are given with their value; . = inactive; / = not tested or not shown; + = active, no number.
SMILES,Fluor 339 460,Abs 340nm,DPM-DC inhibit,PMK inhibit,Spn MK inh,NADH enzymes
CCOC(=O)N1CCC(NC(=O)c2ccc3c(c2)N(C)CCS3)CC1,3.4,.,/,.,.,.
CC(=O)Nc1nc2n(n1)C(c1ccc(F)cc1)C=C(c1ccccc1)N2 (configuration not stated),3.4,.,/,.,.,.
CC(C)OC(=O)CSc1nc(N)c(C#N)c(-c2cccs2)c1C#N,.,.,.,.,.,.
c1ccc(-c2nnc3sc(CN4CCc5ccccc54)cn23)cc1,.,.,.,.,.,.
COc1ccc2c(c1)c(C(O)CN1CCC3(CC1)OCCO3)c(C)n2C (configuration not stated),.,.,.,.,.,.
Cc1cnn(C(=O)c2oc3ccccc3c2C)c1,.,.,.,.,.,.
Nc1nc(-c2nc3ccccc3[nH]2)cs1,.,.,.,.,.,.
COc1ccc(-c2nc3c(n2O)CCCC3=O)cc1OC,3.5,.,/,.,.,.
CC1CN(C(=O)CN2C(=O)c3ccccc3C2=O)CC(C)O1 (configuration not stated),.,.,.,.,.,.
N#Cc1c(N)n(CCOC(=O)c2cccc(Br)c2)c2nc3ccccc3nc12,2.44,.,/,.,.,.
CCOc1cc2[nH]c(=O)n(CCCCC(=O)NC3CCCCCC3)c(=O)c2cc1OCC,2.3,.,.,.,.,.
COc1ccc2oc(=O)c(-c3nc(C)cs3)cc2c1,2.2,.,/,.,.,.
C=CCn1c(N)cc(=O)nc1SCC(=O)NC(C)c1ccccc1 (configuration not stated),.,.,.,.,.,.
COC(=O)N1CCN(S(=O)(=O)c2ccc(F)cc2)CC1,.,.,.,.,.,.
O=C(O)C(Oc1ccc2c3c(c(=O)oc2c1)CCC3)c1ccccc1 (configuration not stated),3.7,.,/,.,.,.
Cc1cc(C)c2c(n1)nn1c(NCCCn3ccnc3)cc(C)nc21,3.91,.,/,.,.,.
CCOC(=O)CC1(C)NC(=O)c2c(C)sc(C(=O)OCC)c2N1 (configuration not stated),3.87,.,/,.,.,.
Cc1ccc(S(=O)(=O)c2c(N)n(CCN3CCOCC3)c3nc4ccccc4nc23)cc1C,4.9,.,/,.,.,.
CC(C)(C)NS(=O)(=O)c1ccc(NS(=O)(=O)c2ccc(F)cc2)cc1,.,.,.,26.0,.,.
CCN(CC)C(=O)C1CCCN(Cc2ccc(F)c(F)c2)C1 (configuration not stated),.,.,.,.,.,.
CCCCNC(=O)c1cc2c(=O)n3cccc(C)c3nc2n(Cc2ccncc2)c1=N,3.66,.,/,.,.,.
O=C(NCC1CCCO1)c1nnc(Cc2ccc(F)cc2)o1 (configuration not stated),.,.,.,.,.,.
CCOC(=O)N1CCN(C(=O)c2cn(CC(C)C)c(=O)c3c2c2ccccc2n3C)CC1,4.2,.,/,.,.,.
Cc1ccc(C2NC(=O)c3ccccc3N2)s1 (configuration not stated),2.1,.,/,.,.,.
Cc1nnsc1-c1nc2ccccc2[nH]1,4.9,.,/,.,.,.
SMILES,Fluor 339 460,Abs 340nm,DPM-DC inhibit,PMK inhibit,Spn MK inh,NADH enzymes
Cc1ccc(NC2=NC(c3ccco3)n3c(nc(C)cc3=O)N2)c(C)c1 (configuration not stated),.,.,.,.,.,.
O=C(c1cc2c(s1)-c1ccccc1OC2)N1CCCC1,2.2,.,/,.,.,.
Cc1cc(-c2nnc3n2CCCCC3)c(C)n1-c1ccccc1,.,.,.,.,.,.
COc1ccc(F)cc1CN1CCN(C(=O)CCC(=O)Nc2nnc(C(C)C)s2)CC1,.,.,.,.,.,.
Cc1cc2n(n1)C(c1ccccc1Cl)Nc1ccccc1-2 (configuration not stated),.,.,.,.,.,.
COCCn1c(N)c(C(=O)Nc2sc3c(c2C(=O)OC)CCCC3)c2nc3ccccc3nc21,.,.,.,.,.,.
CCCn1c(C)nc2c(c1=O)c1nc3ccccc3nc1n2CCC1=CCCCC1,3.8,.,/,.,.,.
CCOC(=O)c1c(C)c(C(=O)NC(C)COC)c(C)n1CC (configuration not stated),.,.,.,.,.,.
Cc1cc(NC(=O)COc2ncnc3sc(C)c(C)c23)no1,.,.,.,.,.,.
CN(C)CCNc1oc(-c2ccccc2F)nc1C#N,2.45,.,/,.,.,.
O=c1c(-c2nc3ccccc3o2)c2oc3ccccc3n2c2ccccc12,4.96,.,/,.,.,.
COc1ccccc1CNC(=O)COc1ccccc1OC,.,.,.,.,.,.
COc1ccccc1N1CCN(CC(O)COc2ccc3c(C)cc(=O)oc3c2)CC1 (configuration not stated),.,.,.,.,.,.
COc1cc(OC)c(-c2nn3c(-c4ccco4)nnc3s2)cc1OC,3.4,.,/,.,.,.
Nc1c(C(=O)NCC2CCCO2)c2nc3ccccc3nc2n1/N=C/c1ccncc1 (configuration not stated),.,.,.,.,.,.
Nc1ccc(-c2nc3ccc(N)cc3o2)cc1,2.1,.,/,.,.,.
CCCn1c2ccccc2c2nc3ccccc3nc21,2.37,.,.,.,.,.
CC1CCCCN1c1nnc(NC(=O)Cn2c(=O)oc3ccccc32)s1 (configuration not stated),.,.,.,.,.,.
CCC(C)(C)n1nnnc1C(c1cc2cc(C)cc(C)c2[nH]c1=O)N1CCCC1 (configuration not stated),.,.,.,.,.,.
Cc1ccc(-n2ncc3c2ncn2c(C)nnc32)cc1C,.,.,.,.,.,.
CN(C)c1oc(-c2ccc(OCc3ccccc3)cc2)nc1C#N,3.88,.,/,.,.,.
C=CCn1c(=O)n(CCOC)c(=O)c2sc3ccccc3c21,2.4,.,/,.,.,.
CCn1c2ccccc2c2nnc(SCC(=O)Nc3cc(C)on3)nc21,.,.,.,.,.,.
O=C(c1nc2n(n1)C(c1ccc(Cl)cc1)C=C(c1ccccc1)N2)N1CCOCC1 (configuration not stated),.,.,.,.,.,.
COc1ccc2c(c1)OC1(C)CC2C(C(=O)c2ccccc2OC)C(=O)N1 (configuration not stated),.,.,.,28,.,.
SMILES,Fluor 339 460,Abs 340nm,DPM-DC inhibit,PMK inhibit,Spn MK inh,NADH enzymes
O=c1oc2ccccc2n1CCn1c2ccccc2c2nc3ccccc3nc21,.,.,.,9.0,.,.
CCOC(=O)N1CCN(C(=O)c2cnn3c(C)c(Cc4ccc(C)cc4)c(C)nc23)CC1,4.1,.,/,.,.,.
CN1CC(=O)NC1=NC(=O)c1cc(F)c(F)cc1Cl,.,.,.,.,.,.
Nc1nc(NC(=O)c2ccco2)nn1-c1ccccc1,.,.,.,.,.,.
O=C1CSC(c2nn(-c3ccccc3)cc2-c2cc3ccccc3oc2=O)N1Cc1ccco1 (configuration not stated),2.28,.,/,.,.,.
COc1ccc2cc(C(c3nnnn3C3CCCC3)N3CCc4ccccc4C3)c(=O)[nH]c2c1 (configuration not stated),.,.,.,.,.,.
